Laboratory results reported in the supplement of paper PMC10127200.
Structures can show the parent of a compound that is named as a salt.

Experiments:
Assay in all cases: Euclidean distance of Cell Painting phenotypic profile (signed KS, 77 features) to DMSO centroid (dimensionless distance); 5 or 10 uM (library dependent); higher = stronger phenotypic change vs DMSO (phenoactivity)
Settings in all cases: 48 h
786-O = test system: 786-O
In short: (§1)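 Five cancer lines, together with a healthy fibroblast line, received library compounds for 48 h at a library-dependent 10 or 5 uM and 0.1% DMSO final. Harmony then derived 77 features from confocal 20X images (9 fields/well) of the stained cells, scoring each as a signed Kolmogorov-Smirnov statistic against same-plate vehicle wells. After plate-position correction, correlation weighting and replicate averaging at the top dose, phenoactivity was taken as each profile's Euclidean distance to the median vehicle profile.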

A549 = test system: A549
In short: as §1

DU145 = test system: DU145
In short: as §1

FB = test system: FB
In short: as §1

HEPG2 = test system: HEPG2
In short: as §1

OVCAR4 = test system: OVCAR4
In short: as §1

| SMILES | Euclidean distance (786-O) | Euclidean distance (A549) | Euclidean distance (DU145) | Euclidean distance (FB) | Euclidean distance (HEPG2) | Euclidean distance (OVCAR4) |
| --- | --- | --- | --- | --- | --- | --- |
| Oc1ccc([C@H]2COc3cc(O)ccc3C2)cc1 [Equol] | 1.09 | 1.52 | 1.04 | 1.35 | 0.768 | 1.72 |
| CC(=O)Nc1nnc(S(N)(=O)=O)s1 [Acetazolamide] | 1.03 | 0.669 | 0.642 | 0.704 | 0.604 | 1.08 |
| CCc1oc2ccccc2c1C(=O)c1cc(Br)c(O)c(Br)c1 [Benzbromarone] | 0.882 | 0.749 | 0.48 | 1.01 | 0.723 | 1.14 |
| O=C1OC(CN2CCOCC2)CN1/N=C/c1ccc([N+](=O)[O-])o1 (stereo not drawn) [Furaltadone HCl] | 0.929 | 1.35 | 1.24 | 1.24 | 0.808 | 2.22 |
| CNCCc1ccccn1 [Betahistine] | 1.31 | 0.763 | 0.72 | 1.01 | 0.628 | 0.854 |
| Cc1[nH]c2ccccc2c1CCNC(=O)c1cccs1 | 0.729 | 2.31 | 0.821 | 0.779 | 0.553 | 1.45 |
| CC1CCc2c(N3CCC(O)CC3)c(F)cc3c(=O)c(C(=O)O)cn1c23 (stereo not drawn) [Nadifloxacin] | 1.05 | 0.818 | 0.896 | 1.14 | 0.855 | 0.748 |
| Nc1ncnc2c1ncn2C1OC(COP(=O)(O)O)C(O)C1O (stereo not drawn) [Adenosine 5'-monophosphate monohydrate] | 0.685 | 0.894 | 0.9 | 0.831 | 0.601 | 1.27 |
| CN1C(N)=N[C@](C)(c2cc(NC(=O)c3ccc(F)cn3)ccc2F)CS1(=O)=O [Verubecestat (MK-8931)] | 0.523 | 0.58 | 0.609 | 0.675 | 0.509 | 0.924 |
| CCCCC(CC)CN1CN(CC(CC)CCCC)CC(C)(N)C1 (stereo not drawn) [Hexetidine] | 0.942 | 4.33 | 6.71 | 2.79 | 0.954 | 5.33 |
| O=C(O)c1cc(-c2ccccc2)nc2ccccc12 [Cinchophen] | 1.16 | 1.12 | 1.3 | 1.12 | 1.47 | 0.992 |
| Cc1cc(Nc2cc(N3CCN(C)CC3)nc(/C=C/c3ccccc3)n2)n[nH]1 [ENMD-2076 L-(+)-Tartaric acid] | 2.7 | 3.58 | 2.34 | 3.64 | 2.99 | 2.91 |
| Cc1cc(C)c2c(c1)[C@@H](N(Cc1cc(C(F)(F)F)cc(C(F)(F)F)c1)c1nnn(C)n1)CCCN2C[C@H]1CC[C@H](C(=O)O)CC1 | 1.71 | 1.7 | 1.3 | 1.05 | 1.05 | 1.25 |
| COC(=O)N/N=C/c1c[n+]([O-])c2ccccc2[n+]1[O-] [Carbadox] | 0.912 | 0.99 | 0.837 | 1.23 | 1.04 | 1.46 |
| O=C(NC1CCNCC1)c1n[nH]cc1NC(=O)c1c(Cl)cccc1Cl | 3.37 | 3.2 | 2.81 | 4.13 | 2.47 | 3.69 |
| CC(C)(C)NC(=O)[C@@H]1CN(Cc2cccnc2)CCN1C[C@@H](O)C[C@@H](Cc1ccccc1)C(=O)N[C@H]1c2ccccc2C[C@H]1O [Indinavir Sulfate] | 0.896 | 0.551 | 0.801 | 0.953 | 0.739 | 1.27 |
| COc1c(O[C@@H]2O[C@H](CO)[C@@H](O)[C@H](O)[C@H]2O)cc2c(c1OC)-c1ccc(SC)c(=O)cc1[C@@H](NC(C)=O)CC2 [Thiocolchicoside] | 0.819 | 0.537 | 0.944 | 1.41 | 0.502 | 1.21 |
| CCC[C@@H]1C[C@@H](C(=O)N[C@@H]([C@H]2O[C@H](SC)[C@H](O)[C@@H](O)[C@H]2O)[C@H](C)Cl)N(C)C1 [Clindamycin] | 0.793 | 0.77 | 0.629 | 1.14 | 0.601 | 0.602 |
| CCC(=O)O[C@@H]1CC(=O)O[C@H](C)C/C=C/C=C/[C@H](O)[C@H](C)C[C@H](CC=O)[C@H](O[C@@H]2O[C@H](C)[C@@H](O[C@H]3C[C@@](C)(O)[C@@H](OC(=O)CC)[C@H](C)O3)[C@H](N(C)C)[C@H]2O)[C@H]1OC [Midecamycin] | 0.98 | 1.59 | 0.874 | 1.31 | 1.08 | 1.07 |
| O=C(O)CCNC(=O)c1ccc(/N=N/c2ccc(O)c(C(=O)O)c2)cc1 [Balsalazide disodium] | 0.73 | 0.808 | 0.796 | 0.76 | 0.576 | 0.971 |
| OCCN1C[C@H](O)[C@@H](O)[C@H](O)[C@H]1CO [Miglitol] | 1.4 | 0.649 | 1.16 | 0.979 | 0.675 | 1.27 |
| Cc1ccccc1N1CCN(CCc2nnc3n2CCCC3)CC1 [Dapiprazole Hydrochloride] | 1.23 | 0.715 | 0.81 | 0.786 | 1.09 | 1.17 |

| SMILES | Euclidean distance (786-O) | Euclidean distance (A549) | Euclidean distance (DU145) | Euclidean distance (FB) | Euclidean distance (HEPG2) | Euclidean distance (OVCAR4) |
| --- | --- | --- | --- | --- | --- | --- |
| NCCCC[C@@H]1NC(=O)[C@@H](Cc2ccccc2)NC(=O)[C@H](CC(=O)O)NC(=O)CNC(=O)[C@H](CCCN=C(N)N)NC1=O [Cyclo (-RGDfK)] | 2.63 | 1 | 2.08 | 0.709 | 3.57 | 2.1 |
| C#C[C@]1(OC(C)=O)CC[C@H]2[C@@H]3CCC4=C[C@@H](OC(C)=O)CC[C@@H]4[C@H]3CC[C@@]21C [Ethynodiol diacetate] | 1.27 | 1.31 | 0.938 | 1.29 | 0.735 | 1.1 |
| CC(/C=C1\SC(=S)N(CC(=O)O)C1=O)=C\c1ccccc1 [Epalrestat] | 1.29 | 1.2 | 0.915 | 1.45 | 0.723 | 0.848 |
| Nc1n[n+]([O-])c2ccccc2[n+]1[O-] [Tirapazamine] | 2.03 | 1.01 | 0.984 | 2.3 | 2.21 | 1.52 |
| CO/N=C(\C(=O)N[C@@H]1C(=O)N2C(C(=O)O)=C(CSc3nc(=O)c(O)nn3C)CS[C@H]12)c1csc(N)n1 [Ceftriaxone Sodium Trihydrate] | 1.01 | 0.779 | 1.23 | 0.836 | 0.792 | 0.926 |
| CCOC(=O)n1ccn(C)c1=S [Carbimazole] | 1.03 | 1.11 | 1.2 | 0.945 | 0.319 | 1.09 |
| COc1ccc2c(Oc3ccc(NC(=O)c4c(C)n(CC(C)(C)O)n(-c5ccccc5)c4=O)nc3)ccnc2c1 | 1.16 | 1.01 | 1.02 | 3.08 | 0.897 | 0.976 |
| CCOC(=O)C1=C[C@@H](OC(CC)CC)[C@H](NC(C)=O)[C@@H](N)C1 [Oseltamivir phosphate] | 0.628 | 0.678 | 0.967 | 1.19 | 0.883 | 1.1 |
| O=C(O)/C=C/c1ccc(Cn2ccnc2)cc1 [Ozagrel] | 1.04 | 0.773 | 1.51 | 0.921 | 0.736 | 1.43 |
| NC1CCN(c2nc3c(cc2F)c(=O)c(C(=O)O)cn3-c2ccc(F)cc2F)C1 (stereo not drawn) [Tosufloxacin p-Toluenesulfonate Hydrate] | 0.975 | 1.03 | 0.829 | 1.12 | 0.47 | 1.3 |
| COc1cc(C[C@H]2C(=O)OC[C@@H]2Cc2ccc(OC)c(OC)c2)ccc1O [(-)-Arctigenin] | 1.04 | 1.48 | 1.36 | 0.929 | 2.46 | 1.29 |
| CCOc1nc2cccc(C(=O)OC(C)OC(=O)OC3CCCCC3)c2n1Cc1ccc(-c2ccccc2-c2nn[nH]n2)cc1 (stereo not drawn) [Candesartan Cilexetil] | 1.1 | 0.605 | 1.35 | 0.788 | 1.82 | 1.29 |
| CN1CCC(=C2c3ccccc3CCc3sccc32)CC1 [Pizotifen Malate] | 1.65 | 1.87 | 2.14 | 2.2 | 1.73 | 1.29 |
| CC1CCc2cc(F)cc3c(=O)c(C(=O)O)cn1c23 (stereo not drawn) [Flumequine] | 1.37 | 0.57 | 1.32 | 0.897 | 0.704 | 1.44 |
| COc1ccc(CNC(=O)Nc2ncc([N+](=O)[O-])s2)cc1 | 0.769 | 1.95 | 0.841 | 0.936 | 1.02 | 0.694 |
| CN(C)CCc1c[nH]c2ccc(Cn3cncn3)cc12 [Rizatriptan Benzoate] | 1.43 | 1.08 | 1.46 | 2.54 | 1.06 | 2.42 |
| Cc1cc(O)c(C(=O)N[C@@H](C(=O)N[C@@H]2C(=O)N3C(C(=O)O)=C(CSc4nnnn4C)CS[C@H]23)c2ccc(O)cc2)cn1 [Cefpiramide sodium] | 0.849 | 1.35 | 1.94 | 1.17 | 0.51 | 0.977 |
| Cc1c(CN2CCN(C(=O)[C@H](C)O)CC2)sc2c(N3CCOCC3)nc(-c3cnc(N)nc3)nc12 | 4.15 | 2.91 | 1.8 | 4.11 | 3.04 | 3.09 |
| Cc1nnc(SCC2=C(C(=O)O)N3C(=O)[C@@H](NC(=O)Cn4cc(Cl)c(=O)c(Cl)c4)[C@H]3SC2)s1 [Cefazedone] | 1.36 | 0.841 | 0.667 | 1.16 | 0.733 | 0.862 |
| O=C(Nc1cc(Cl)cc(Cl)c1O)c1c(O)c(Cl)cc(Cl)c1Cl [Oxyclozanide] | 1.04 | 0.69 | 0.929 | 0.828 | 0.649 | 1.52 |
| Cc1ccc(-n2sc(=O)n(Cc3ccc(F)cc3)c2=O)cc1 | 1.53 | 0.968 | 0.775 | 1.84 | 0.924 | 1.14 |
